In PubChem BioAssay (EPA / NIEHS):
Activity calls are given as the source filed them. The calls were made as follows: active = hit-call score of the fitted dose curve at least 0.9, where 1 is the maximum; inactive = score below 0.9.

Target: Estrogen receptor (Homo sapiens) (UniProt P03372)
Assay: OT_ERa_GFPERaERE_0480: Odyssey Thera (OT) 8-hour HeLa Transcription Induction Assay for Estrogen Receptor (AID 2283381)
Method: OT_ERa_GFPERaERE_0480 is a cell-based, single-readout assay that uses HeLa, a human cervix cell line, with measurements taken at 8 hours after chemical dosing in a 384-well plate.OT_ERa_GFPERaERE_0480 is one of one assay component(s) measured or calculated from the OT_ERa_GFPERaERE_0480 assay. It is designed to make measurements of fluorescent protein induction, a form of inducible reporter, as detected with optical microscopy: fluorescence microscopy signals by Microscopy technology.Data from the assay component OT_ERa_GFPERaERE_0480 was analyzed into 1 assay endpoint. This assay endpoint, OT_ERa_EREGFP_0480, was analyzed in the positive analysis fitting direction relative to DMSO as the negative control and baseline of activity. Using a type of inducible reporter, measures of receptor for gain-of-signal activity can be used to understand the reporter gene at the pathway-level as they relate to the gene ESR1. Furthermore, this assay endpoint can be referred to as a primary readout, because the performed assay has only produced 1 assay endpoint. To generalize the intended target to other relatable targets, this assay endpoint is annotated to the nuclear receptor intended target family, where the subfamily is steroidal.
All assay endpoints are quantified using high content image analysis algorithms.

Estrogen receptor (Homo sapiens), sequence (P03372 whole entry, looked up): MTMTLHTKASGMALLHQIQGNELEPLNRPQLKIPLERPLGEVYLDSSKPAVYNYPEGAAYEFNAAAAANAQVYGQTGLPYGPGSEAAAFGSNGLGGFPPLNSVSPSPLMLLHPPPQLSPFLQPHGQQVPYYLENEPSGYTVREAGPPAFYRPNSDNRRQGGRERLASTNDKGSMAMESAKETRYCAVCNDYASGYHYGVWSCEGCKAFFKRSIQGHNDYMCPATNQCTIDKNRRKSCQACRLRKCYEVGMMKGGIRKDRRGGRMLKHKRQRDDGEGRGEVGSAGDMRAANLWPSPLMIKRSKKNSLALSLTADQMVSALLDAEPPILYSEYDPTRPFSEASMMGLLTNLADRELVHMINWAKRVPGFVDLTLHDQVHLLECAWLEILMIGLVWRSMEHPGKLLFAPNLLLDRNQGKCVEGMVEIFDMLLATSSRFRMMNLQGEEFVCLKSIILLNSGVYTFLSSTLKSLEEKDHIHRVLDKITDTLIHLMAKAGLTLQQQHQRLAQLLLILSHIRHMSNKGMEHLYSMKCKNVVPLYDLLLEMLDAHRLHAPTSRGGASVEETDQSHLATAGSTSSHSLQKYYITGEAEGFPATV

| Compound | outcome | AC50 |
| --- | --- | --- |
| CCCCCCCCCCCC(=O)OC | inactive | – |
| NCCO | inactive | – |
| NS(=O)(=O)c1cc2c(cc1Cl)NCNS2(=O)=O | inactive | – |
| CCOC(=O)CCC(=O)OCC | inactive | – |
| CCCc1cc(=O)[nH]c(=S)[nH]1 | inactive | – |
| Cc1ccc(N(C)C)cc1 | inactive | – |
| CC(CO)OC(C)CO (stereo not given) (tested in a mixture with another compound) | inactive | – |
| NCC1(Cc2noc(=O)[nH]2)CCCCC1 | inactive | – |
| CCNc1cccc(C)c1 | inactive | – |
| Cc1ccc(C)c(C)c1 | inactive | – |
| O=C(OCCCCCOC(=O)c1ccccc1)c1ccccc1 | inactive | – |
| Cc1ccc2ncccc2c1 | inactive | – |
| Cc1nc(-c2ccc3c(c2)CCN(CCC2CCC(NC(=O)/C=C/c4ccc(F)cc4)CC2)CC3)no1 (stereo not given) | inactive | – |
| Cc1cc(NC(=O)C(=O)O)cc(C)c1Oc1ccc(O)c2c1CCC2 | inactive | – |
| NC(=O)Cn1c(=O)cc(CCN2CCN(c3nccc4sccc34)CC2)c2ccc(F)cc21 | inactive | – |
| Cc1ccc(C(C)C)c(O)c1 | inactive | – |
| O=c1[nH]cc(F)c(=O)[nH]1 | inactive | – |
| CCOc1ccc2c(c1)C(C)=CC(C)(C)N2 | inactive | – |
| CCCCOC(=O)CCCCCCCCC(=O)OCCCC | inactive | – |
| CCCCC(CC)COC(=O)CC(C(=O)OCC(CC)CCCC)S(=O)(=O)O (stereo not given) | – | 22.8 µM (active) |

| Compound | outcome | AC50 |
| --- | --- | --- |
| O=[N+]([O-])C(CO)(CO)CO | inactive | – |
| CCCCN(CCCC)CCCC | inactive | – |
| C=CCOC(=O)c1ccccc1C(=O)OCC=C | inactive | – |
| CC(=O)OC/C=C(\C)CCC=C(C)C | inactive | – |
| CC(=O)OCCOCCOCCOC(C)=O | inactive | – |
| COc1ccc2c(c1)c(CC(=O)O)c(C)n2C(=O)c1ccc(Cl)cc1 | inactive | – |
| COCCOC[C@H](CC1(C(=O)NC2CCC(C(=O)O)CC2)CCCC1)C(=O)Oc1ccc2c(c1)CCC2 (stereo not given in full) | inactive | – |
| FC(F)(F)C(F)(F)C(F)(F)C(F)(F)C(F)(F)C(F)(F)CCI | inactive | – |
| CC(C)c1ccc(C(=O)N=C(N)N)cc1S(C)(=O)=O | inactive | – |
| Nc1ccc(S(=O)(=O)c2ccc(N)cc2)cc1 | inactive | – |
| CCCCCCCCCCC | inactive | – |
| Cc1ccc(C)c(O)c1C | inactive | – |
| CCCCc1ccc2c(n1)[C@@H](c1ccc(OC)cc1C[C@H](C)C(=O)O)[C@H](C(=O)O)[C@H]2c1ccc2c(c1)OCO2 | inactive | – |
| O=C(O)Cc1ccccc1Nc1c(Cl)cccc1Cl | inactive | – |
| Cc1ccccc1Cl | inactive | – |
| CN1CCCC1=O | inactive | – |
| Oc1ccc2c(c1)OC[C@@H](N1CCC(O)(c3ccc(F)cc3)CC1)[C@H]2O | inactive | – |
| Oc1ccc2ccccc2c1N=Nc1ccccc1 | inactive | – |
| Clc1cc(Cl)c(Cl)cc1Cl | inactive | – |
| COc1ccc(C)cc1N | inactive | – |
